Laboratory results reported in PubChem BioAssay (Tox21).
Results filed as inconclusive are left out. The source made the active and inactive calls. Unless noted, calls come from the whole dose curve; as a rule, active = well fitted curve in the direction sought with a large enough effect in the repeat runs; inconclusive = weak or mixed curves; inactive = no such curve, though single readings can be large; an effect the other way counts as inactive or inconclusive.

How the values were obtained:
[1] = qHTS assay to identify small molecule antagonists of the sonic hedgehog signaling (Shh) pathway (AID 1259369; calls by dose curve; note: nearly all actives have a fitted effect of over 45% in size)
Outline: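 NIH/3T3-derived 3T3Gli1-Luc cells with stably integrated Gli1-Luc reporter were preincubated 4hr at 37 C, then given compounds in DMSO plus Shh conditioned medium and incubated 24hr. Firefly luciferase luminescence read after 30min reagent at room temperature.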

[2] = target: Estrogen receptor beta (Homo sapiens) (UniProt Q92731); test: qHTS assay to identify small molecule agonists of the estrogen receptor beta (ER-beta) signaling pathway (AID 1259377; active = well fitted activation curve with a large enough effect in the signal ratio in the repeat runs, not every such curve was filed as active; the % refers to the signal ratio)
Chain of Estrogen receptor beta (Homo sapiens) (Q92731 whole entry, looked up): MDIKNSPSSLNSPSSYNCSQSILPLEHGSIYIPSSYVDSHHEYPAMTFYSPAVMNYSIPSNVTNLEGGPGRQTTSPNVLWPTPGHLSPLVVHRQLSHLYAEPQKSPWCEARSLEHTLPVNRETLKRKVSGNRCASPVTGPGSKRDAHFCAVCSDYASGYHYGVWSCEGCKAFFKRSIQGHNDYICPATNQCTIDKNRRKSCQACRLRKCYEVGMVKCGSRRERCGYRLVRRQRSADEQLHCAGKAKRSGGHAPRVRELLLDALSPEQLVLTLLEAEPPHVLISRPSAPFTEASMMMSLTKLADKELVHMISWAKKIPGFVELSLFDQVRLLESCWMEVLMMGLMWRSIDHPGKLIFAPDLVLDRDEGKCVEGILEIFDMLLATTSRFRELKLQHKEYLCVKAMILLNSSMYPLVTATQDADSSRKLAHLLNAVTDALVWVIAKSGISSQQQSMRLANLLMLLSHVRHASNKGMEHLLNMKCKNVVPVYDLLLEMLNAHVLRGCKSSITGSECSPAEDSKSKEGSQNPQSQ
Outline: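 In HEK293T cells bearing a UAS-beta-lactamase reporter under ER-beta control, DMSO-delivered compounds were incubated for 16 hr at 37C. Activity was detected as fluorescence 2 hours after LiveBLAzer B/G FRET substrate addition.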

[3] = target: Estrogen receptor beta (Homo sapiens) (UniProt Q92731); test: qHTS assay to identify small molecule antagonists of the estrogen receptor beta (ER-beta) signaling pathway (AID 1259378; active = well fitted inhibition curve with a large enough effect in the signal ratio in the repeat runs, not every such curve was filed as active; the % refers to the signal ratio)
Outline: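 Antagonist mode: compounds added to beta-lactamase reporter HEK293T ER-beta-UAS cells stimulated with E2 (1nM final), 16 hr at 37C. LiveBLAzer B/G FRET substrate, 2 hours room temperature, fluorescence read-out.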

[4] = qHTS assay to identify small molecule agonists of the androgen receptor (AR) signaling pathway in the presence of an antagonist - cell viability counter screen (AID 1259379); note: series mostly up to about 92 µM; nearly all actives have a fitted effect of over 25% in size
Outline: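 MDA-kb2 human breast carcinoma cells (stable MMTV-luciferase, AR/GR responsive) were seeded 3,000 cells/well, pre-incubated 5 hr at 37C without CO2, then given 3.0uM nilutamide and compounds at 15 concentrations for 16 hr. Viability was read by CellTiter-Fluor fluorescence.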

[5] = qHTS assay to identify small molecule agonists of the estrogen receptor beta (ER-beta) signaling pathway - cell viability counter screen (AID 1259380); note: nearly all actives have a fitted effect of over 30% in size
Outline: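 ER-beta-UAS-bla HEK293T cells in medium with 2% charcoal-stripped FBS were preincubated 6 hr at 37C, dosed with compound in DMSO for 16 hr, then after the bla read, CellTiter-Glo was added for 30 min at room temperature; luminescence recorded.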

[6] = qHTS assay to identify small molecule antagonists of the estrogen receptor beta (ER-beta) signaling pathway - cell viability counter screen (AID 1259382);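 note: HEK293T cells carrying ER-beta-UAS-bla reporter stimulated with estradiol; series mostly up to about 92 µM; nearly all actives have a fitted effect of over 55% in size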
Outline: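 ER-beta-UAS-bla HEK293T cells (2,000/well, 2% charcoal-stripped FBS) were pre-incubated 6 hr at 37C, then given compound plus 1nM final 17-beta-estradiol for 16 hr. Viability was read in the same wells by CellTiter-Glo luminescence after 30 min at room temperature.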

[7] = target: Estrogen receptor (Homo sapiens) (UniProt P03372); test: qHTS assay to identify small molecule agonists of the estrogen receptor alpha (ER-alpha) signaling pathway in the presence of an antagonist (AID 1259383; calls by dose curve; note: top concentration of the series differs between compounds; nearly all actives have a fitted effect of over 15% in size)
Chain of Estrogen receptor (Homo sapiens) (P03372 whole entry, looked up): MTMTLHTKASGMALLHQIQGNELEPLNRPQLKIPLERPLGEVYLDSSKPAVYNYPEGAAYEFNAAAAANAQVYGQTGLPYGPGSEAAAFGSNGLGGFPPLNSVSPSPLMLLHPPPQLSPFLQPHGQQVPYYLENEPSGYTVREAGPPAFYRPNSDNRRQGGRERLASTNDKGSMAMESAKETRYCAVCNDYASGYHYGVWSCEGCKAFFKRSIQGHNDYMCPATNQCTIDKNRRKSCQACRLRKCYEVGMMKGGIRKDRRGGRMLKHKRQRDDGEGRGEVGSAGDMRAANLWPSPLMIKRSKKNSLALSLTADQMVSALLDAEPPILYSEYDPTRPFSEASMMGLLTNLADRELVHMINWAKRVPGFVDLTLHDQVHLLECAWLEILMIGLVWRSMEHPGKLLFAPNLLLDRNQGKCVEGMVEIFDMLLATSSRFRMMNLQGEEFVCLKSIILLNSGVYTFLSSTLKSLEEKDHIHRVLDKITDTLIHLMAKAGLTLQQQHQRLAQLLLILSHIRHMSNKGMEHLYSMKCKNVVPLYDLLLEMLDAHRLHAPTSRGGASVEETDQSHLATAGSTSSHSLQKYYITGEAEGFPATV
Outline: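 VM7Luc4E2 cells (endogenous full-length ER-alpha, 4×ERE-luciferase) were precultured 5 days in phenol red-free medium with 10% charcoal-stripped FBS, given 10.0nM ICI-182,780 (final), then treated with compounds at 15 concentrations for 22hr at 37C; luminescence read with ONE-Glo.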

[8] = qHTS assay to identify small molecule agonists or antagonists of the thyroid stimulating hormone receptor (TSHR) signaling pathway - wild type cell line counter screen (AID 1259384; calls by dose curve)
Outline: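 Counter screen in untransfected Hek293: compounds (15-point titration, triplicate) plus phosphodiesterase inhibitor Ro20-1724 added after 18 h plating; 30 min RT. Intracellular cAMP via competitive d2/cryptate immunoassay, 1 h incubation.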

[9] = target: Thyrotropin receptor (Homo sapiens) (UniProt P16473); test: qHTS assay to identify small molecule antagonists of the thyroid stimulating hormone receptor (TSHR) signaling pathway (AID 1259385; calls by dose curve; note: nearly all actives have a fitted effect of over 20% in size)
Chain of Thyrotropin receptor (Homo sapiens) (P16473 whole entry, looked up): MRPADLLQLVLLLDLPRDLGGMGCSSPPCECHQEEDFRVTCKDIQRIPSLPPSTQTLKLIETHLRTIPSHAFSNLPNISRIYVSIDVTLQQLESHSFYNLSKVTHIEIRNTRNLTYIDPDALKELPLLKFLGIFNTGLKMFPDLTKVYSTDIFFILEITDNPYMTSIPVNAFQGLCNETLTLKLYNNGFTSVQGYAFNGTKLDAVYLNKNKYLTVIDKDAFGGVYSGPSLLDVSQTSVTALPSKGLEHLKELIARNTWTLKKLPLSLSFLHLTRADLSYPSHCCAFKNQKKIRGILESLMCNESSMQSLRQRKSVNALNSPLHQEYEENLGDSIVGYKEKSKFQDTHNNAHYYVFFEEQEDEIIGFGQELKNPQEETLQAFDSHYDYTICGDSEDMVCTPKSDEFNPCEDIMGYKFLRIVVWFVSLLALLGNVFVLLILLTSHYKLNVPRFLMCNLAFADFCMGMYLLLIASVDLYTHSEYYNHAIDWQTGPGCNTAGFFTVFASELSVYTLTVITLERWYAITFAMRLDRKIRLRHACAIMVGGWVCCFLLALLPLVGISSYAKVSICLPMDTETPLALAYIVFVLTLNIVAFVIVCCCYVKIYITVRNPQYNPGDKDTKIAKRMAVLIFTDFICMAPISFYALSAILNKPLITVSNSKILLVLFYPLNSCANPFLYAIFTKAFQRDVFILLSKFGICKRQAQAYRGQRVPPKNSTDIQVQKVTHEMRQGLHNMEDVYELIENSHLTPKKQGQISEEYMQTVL
Outline: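 Antagonist mode: compound-treated TSHR-expressing HEK293 cells were stimulated with 1.5 ng/mL TSH (final) in presence of Ro20-1724 for 30 min at RT. HTRF cAMP detection after 1 h; each compound tested at 15 concentrations, triplicate.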

[10] = qHTS assay to identify small molecule agonists of the estrogen receptor alpha (ER-alpha) signaling pathway in the presence of an antagonist - cell viability counter screen (AID 1259386);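 note: series mostly up to about 92 µM; cells exposed to compounds for 22 h at 37 °C before the viability read; nearly all actives have a fitted effect of over 30% in size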
Outline: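 VM7Luc4E2 cells (endogenous full-length ER-alpha, 4×ERE-luciferase) were held 5 days in phenol red-free medium with 10% charcoal-stripped FBS, plated, then given 10.0nM ICI-182,780 and compounds at 15 concentrations for 22hr at 37C; viability read by CellTiter-Fluor fluorescence.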

[11] = target: Progesterone receptor (Homo sapiens) (UniProt P06401); test: qHTS assay to identify small molecule agonists of the progesterone receptor (PR) signaling pathway (AID 1346784; calls by dose curve; note: nearly all actives have a fitted effect of over 30% in size)
Chain of Progesterone receptor (Homo sapiens) (P06401 whole entry, looked up): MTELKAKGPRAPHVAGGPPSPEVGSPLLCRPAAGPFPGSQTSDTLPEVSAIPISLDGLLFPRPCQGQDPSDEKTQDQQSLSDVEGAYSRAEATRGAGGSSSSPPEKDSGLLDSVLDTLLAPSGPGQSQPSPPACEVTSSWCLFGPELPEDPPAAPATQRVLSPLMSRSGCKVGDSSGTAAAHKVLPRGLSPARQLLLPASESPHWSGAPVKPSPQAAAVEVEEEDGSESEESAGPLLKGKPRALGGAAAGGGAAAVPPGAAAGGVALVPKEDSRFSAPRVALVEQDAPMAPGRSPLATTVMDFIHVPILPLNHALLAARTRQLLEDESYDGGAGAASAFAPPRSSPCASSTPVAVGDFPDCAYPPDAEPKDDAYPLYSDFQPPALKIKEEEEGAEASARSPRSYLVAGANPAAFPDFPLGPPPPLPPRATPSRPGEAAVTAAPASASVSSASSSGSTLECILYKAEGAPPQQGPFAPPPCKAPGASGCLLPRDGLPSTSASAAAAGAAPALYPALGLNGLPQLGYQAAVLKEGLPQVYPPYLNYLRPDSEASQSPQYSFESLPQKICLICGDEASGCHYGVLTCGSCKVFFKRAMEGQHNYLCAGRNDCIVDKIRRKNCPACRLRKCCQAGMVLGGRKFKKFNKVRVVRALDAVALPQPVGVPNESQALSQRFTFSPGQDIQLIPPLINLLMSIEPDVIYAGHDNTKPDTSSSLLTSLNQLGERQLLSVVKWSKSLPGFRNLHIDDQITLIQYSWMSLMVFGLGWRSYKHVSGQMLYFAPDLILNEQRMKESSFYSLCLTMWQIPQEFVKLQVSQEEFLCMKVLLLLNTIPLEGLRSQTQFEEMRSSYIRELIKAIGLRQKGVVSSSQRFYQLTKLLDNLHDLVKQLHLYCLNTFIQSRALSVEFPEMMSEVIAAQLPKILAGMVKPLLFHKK
Outline: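 Using charcoal-stripped serum (2%) to limit endogenous steroids, PR-UAS-bla HEK 293T cells received compounds for 16 hr at 37C after 6 hr plating; beta-lactamase FRET fluorescence was recorded following 2 hr substrate loading at room temperature.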

[12] = target: Progesterone receptor (Homo sapiens) (UniProt P06401); test: qHTS assay to identify small molecule antagonists of the progesterone receptor (PR) signaling pathway (AID 1346795; active = well fitted inhibition curve with a large enough effect in the signal ratio in the repeat runs, not every such curve was filed as active; the % refers to the signal ratio)
Outline: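 Inhibition of R5020-induced (1 nM final) beta-lactamase reporter signal in PR-UAS-bla HEK293T cells was scored by FRET fluorescence after overnight (16 hr) compound treatment.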

[13] = qHTS assay to identify small molecule antagonists of the progesterone receptor (PR) signaling pathway - cell viability counter screen (AID 1346798); note: series mostly up to about 92 µM; nearly all actives have a fitted effect of over 50% in size
Outline: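 ATP content as viability readout: CellTiter-Glo luminescence, 30 min room temperature, in PR-UAS-bla HEK293T cells after 16 hr compound/R5020 treatment at 37C and 5% CO2.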

[14] = qHTS assay to identify small molecule agonists of the progesterone receptor (PR) signaling pathway - cell viability counter screen (AID 1346799; calls by dose curve; note: nearly all actives have a fitted effect of over 45% in size)
Outline: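 Cytotoxicity in PR-bla HEK293T cells: 16 h compound, 37C; CellTiter-Glo added post-FRET read; luminescence after 30 min RT.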

[15] = qHTS assay to identify small molecule antagonists of the TGF-beta/Smad signaling pathway - cell viability counter screen (AID 1346824); note: nearly all actives have a fitted effect of over 50% in size
Outline: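 Cytotoxicity counter-screen run in the same wells as the beta-lactamase Smad reporter read: CellTiter-Glo luminescence after 30 min at room temperature. HEK 293T SBE-bla cells had 5 hr compound exposure at 37 C with TGF-beta1 (0.25 ng/mL stock).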

[16] = qHTS assay to identify small molecule agonists of the TGF-beta/Smad signaling pathway - cell viability counter screen (AID 1346829); note: top concentration of the series differs between compounds; nearly all actives have a fitted effect of over 45% in size
Outline: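 Tox21 qHTS format: SBE-bla HEK 293T cells treated with DMSO-dissolved compounds for 5 hr; CellTiter-Glo luminescence after 30 min at room temperature.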

[17] = qHTS assay to identify small molecule agonists of the TGF-beta/Smad signaling pathway (AID 1346859; active = well fitted activation curve with a large enough effect in the signal ratio in the repeat runs, not every such curve was filed as active; the % refers to the signal ratio; note: series mostly up to about 77 µM)
Outline: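 Stable Smad binding element-beta-lactamase HEK 293T cells; 5 hr compound exposure at 37 C under 5% CO2; 2 hr room-temperature substrate step; fluorescence excited at 405 nm, collected at 460 nm and 530 nm.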

[18] = target: Thyrotropin-releasing hormone receptor (Homo sapiens) (UniProt P34981); test: qHTS assay to identify small molecule antagonists of the thyrotropin-releasing hormone receptor (TRHR) signaling pathway (AID 1346877; active = well fitted inhibition curve with a large enough effect in the repeat runs, not every such curve was filed as active; note: series mostly up to about 51 µM)
Chain of Thyrotropin-releasing hormone receptor (Homo sapiens) (P34981 whole entry, looked up): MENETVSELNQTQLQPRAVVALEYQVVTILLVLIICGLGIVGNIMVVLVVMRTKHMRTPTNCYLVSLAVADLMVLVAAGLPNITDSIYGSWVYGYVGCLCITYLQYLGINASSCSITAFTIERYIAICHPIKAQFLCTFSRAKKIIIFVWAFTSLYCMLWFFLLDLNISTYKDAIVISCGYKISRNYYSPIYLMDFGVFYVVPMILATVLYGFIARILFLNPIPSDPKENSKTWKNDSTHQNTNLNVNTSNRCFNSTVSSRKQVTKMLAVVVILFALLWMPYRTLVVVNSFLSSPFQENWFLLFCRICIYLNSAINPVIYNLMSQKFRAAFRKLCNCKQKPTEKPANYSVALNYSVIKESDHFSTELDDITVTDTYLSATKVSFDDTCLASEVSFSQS
Outline: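 TRHR-expressing HEK293 cells were seeded, cultured 18 h at 37 °C, then loaded with calcium dye for 2 h. Compounds were pre-incubated 5 min at room temperature before 1 nM TRH (final) was added, and kinetic fluorescence was recorded for 3 min.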

[19] = target: Thyrotropin-releasing hormone receptor (Homo sapiens) (UniProt P34981); test: qHTS assay to identify small molecule agonists of the thyrotropin-releasing hormone receptor (TRHR) signaling pathway (AID 1346891; calls by dose curve; note: series mostly up to about 58 µM)
Outline: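 In 1536-format, 1500 TRHR-Hek293 cells per well grew 18 h, took up calcium dye for 2 h at 37 °C, received compound, and were read kinetically; 15-point titrations, triplicates.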

[20] = target: Androgen receptor (Homo sapiens) (UniProt P10275); test: qHTS assay to identify small molecule agonists of the androgen receptor (AR) signaling pathway in the presence of an antagonist (AID 1259381; calls by dose curve; note: nearly all actives have a fitted effect of over 15% in size)
Chain of Androgen receptor (Homo sapiens) (P10275 whole entry, looked up): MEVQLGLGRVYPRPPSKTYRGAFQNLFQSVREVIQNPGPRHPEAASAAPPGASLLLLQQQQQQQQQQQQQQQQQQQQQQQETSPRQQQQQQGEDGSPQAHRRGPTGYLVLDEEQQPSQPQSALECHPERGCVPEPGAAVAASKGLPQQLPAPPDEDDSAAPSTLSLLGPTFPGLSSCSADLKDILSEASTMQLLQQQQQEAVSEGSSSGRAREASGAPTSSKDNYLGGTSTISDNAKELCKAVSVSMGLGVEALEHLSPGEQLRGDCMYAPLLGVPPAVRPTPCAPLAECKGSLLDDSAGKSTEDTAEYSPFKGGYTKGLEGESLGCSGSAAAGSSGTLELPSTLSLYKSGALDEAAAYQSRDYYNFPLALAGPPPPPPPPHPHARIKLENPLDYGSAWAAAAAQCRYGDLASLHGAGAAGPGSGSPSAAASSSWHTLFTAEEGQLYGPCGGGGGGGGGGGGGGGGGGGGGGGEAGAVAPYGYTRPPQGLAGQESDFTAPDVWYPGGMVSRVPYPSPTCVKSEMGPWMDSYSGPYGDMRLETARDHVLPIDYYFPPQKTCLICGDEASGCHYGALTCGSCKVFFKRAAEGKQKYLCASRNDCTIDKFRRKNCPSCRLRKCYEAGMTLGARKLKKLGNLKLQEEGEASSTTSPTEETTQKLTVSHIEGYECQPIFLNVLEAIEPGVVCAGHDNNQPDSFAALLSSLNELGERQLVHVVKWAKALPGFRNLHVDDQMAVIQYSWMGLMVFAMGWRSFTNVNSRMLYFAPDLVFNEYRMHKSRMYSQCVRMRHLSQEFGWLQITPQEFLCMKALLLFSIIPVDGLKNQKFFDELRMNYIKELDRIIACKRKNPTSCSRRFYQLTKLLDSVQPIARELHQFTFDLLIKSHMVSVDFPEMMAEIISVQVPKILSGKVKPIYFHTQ
Outline: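 MDA-kb2 human breast carcinoma cells carrying an MMTV-luciferase reporter (AR- and GR-responsive) were treated with compounds at 15 concentrations plus 3.0uM final nilutamide for 16hr at 37C without CO2; luminescence was read after ONE-Glo addition.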

Measured: Potency

CC(CC=O)CC(C)(C)C (centres undefined)
not listed: [20]
inactive: all other assays above

CCCCOCCOC(=O)COc1cc(Cl)c(Cl)cc1Cl
not listed: [18]
inactive: all other assays above

C=CC(C)(CCC=C(C)C)OC(=O)CC (centres undefined)
not listed: [8] | [20]
inactive: all other assays above

CCCCCCCC1CCCC1=O (centres undefined)
not listed: [18] | [19]
inactive: all other assays above

CC[N+](CC)(CC)CCOc1cccc(OCC[N+](CC)(CC)CC)c1OCC[N+](CC)(CC)CC
not listed: [6] | [7] | [18] | [19]
inactive: all other assays above

CN1C(C)(C)CC(O)CC1(C)C
not listed: [8] | [18] | [19] | [20]
inactive: all other assays above

COc1cc(C(=O)OC(COCCC(C)C)CN2CCOCC2)cc(OC)c1OC (centres undefined)
not listed: [20]
inactive: all other assays above

O=CN(CCO)CCO
not listed: [7] | [8] | [11] | [20]
inactive: all other assays above

NC(=O)Cc1cccc2ccccc12
not listed: [7] | [20]
inactive: all other assays above

CC(C)c1ccc2ncccc2c1
not listed: [8] | [9] | [12] | [18] | [19] | [20]
inactive: all other assays above

CC(=O)OCC(=O)[C@@]1(O)[C@H](C)C[C@H]2[C@@H]3CCC4=CC(=O)C=C[C@]4(C)[C@@]3(F)[C@@H](O)C[C@@]21C
not listed: [7] | [11] | [12] | [14] | [16] | [20]
inactive: all other assays above

CCC(=O)OCc1ccccc1
not listed: [6] | [7] | [18] | [20]
inactive: all other assays above

CC(C#N)(CCC(=O)O)N=NC(C)(C#N)CCC(=O)O (centres undefined)
not listed: [7] | [8] | [11] | [20]
inactive: all other assays above

CCOC(=O)COc1cc(-n2ncc(C(F)(F)F)c(C)c2=O)c(F)cc1Cl
not listed: [4] | [17]
inactive: all other assays above

CNCCO
not listed: [5] | [7] | [8] | [18] | [20]
inactive: all other assays above

O=Cc1cccc(Br)c1
not listed: [7] | [8] | [12] | [20]
inactive: all other assays above

Cc1onc(-c2c(Cl)cccc2Cl)c1C(=O)Cl
not listed: [5] | [8] | [11] | [18]
inactive: all other assays above
